PubChem BioAssay AID651703 (Broad Institute, 2012)
The campaign covered roughly 1,200 compounds. About 970 (81%) were called active. No rule for the calls is given here. So high a share suggests a set chosen from earlier hits. Only a sample is shown. Entries with a potency or affinity are not part of this list. Non-standard residues stand in square brackets, D forms with d. Residues, ends and D or L forms follow the SMILES beside them. *: point of attachment. Ac5c = NC1(C(=O)O)CCCC1; Cbz = O=C(OCc1ccccc1)*

Molecular target: Transforming acidic coiled-coil-containing protein 3 (Homo sapiens) (UniProt Q9Y6A5)
Assay: ARNT/TACC3 interaction disruptors, potency, confirmation, biochemical, AlphaScreen, cherry-picked samples (AID 651703);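 also: TACC3 partner is the GST-tagged E629A mutant dimer; hits lower the signal meaning they disrupt ARNT binding to TACC3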
Details: AlphaScreen His-ARNT PAS-B / GST-TACC3 binding, luminescence; series mostly up to 68 µM; activity change, negative = inhibition: at the top concentration

Activity change, negative = inhibition, inactive:
COc1ccc(-c2nc(CN3CCC(C(=O)NC4CCCc5ccccc54)CC3)c(C)o2)cc1OC (stereo not drawn) -10.4%
O=C(C[C@@H]1CC[C@H](NC(=O)CN2CCOCC2)[C@H](CO)O1)NCCc1ccncc1 -4.91%
CN(C)S(=O)(=O)N1CCN(S(=O)(=O)c2ccc(F)cc2)CC1 -10.6%
Cc1nnc(NC(=O)CSc2nnc(CNC(=O)c3ccc(F)cc3)o2)s1 -20.2%
COc1ccc2cc1Oc1ccc(cc1)C[C@H]1c3cc(c(OC)cc3CCN1C)Oc1c(OC)c(OC)cc3c1[C@@H](C2)N(C)CC3 -30.8%
CCC(C(=O)Nc1ncn[nH]1)(C(F)(F)F)C(F)(F)F -1.07%
CC(=O)c1cccc(NC(=O)N2CCCC2C(=O)NCc2ccccc2)c1 (stereo not drawn) 1%
COc1ccc(/C(C)=N\NC(=O)CSc2nnc(C)s2)cc1 -24.7%
O=C(NCC1CC1)c1cc(-c2ccccc2)on1 4.25%
NS(=O)(=O)c1ccc(CCNC(=O)c2ccc3c(c2)OCO3)cc1 -4.8%
O=C(NCCCO)c1cc(-c2ccccc2)on1 -4%
Oc1c(Br)cccc1/C=N/c1ncn[nH]1 -15.4%
Cn1c(=NC(=O)c2cnccn2)sc2ccccc21 -0.733%
O=C1NC[C@H](c2ccccc2)OC(=O)[C@H](Cc2ccc(F)cc2)CC/C=C/C[C@@H]1CC(=O)N(CCO)Cc1ccccc1 -25.4%
COc1ccc(Nc2nc(N)nc(CN3CCOCC3)n2)cc1 -9.11%
Fc1ccc(/C=N/Nc2ncnc3nc[nH]c23)cc1F -4.51%
CCn1c(Cc2ccccc2)nnc1SCC(=O)Nc1ccc(N)cc1 -17.3%
COCCNC(=O)Cn1cc(C(=O)c2cccs2)c2ccccc21 -0.504%
C[C@H]1CCCCO[C@H](CN(C)C(=O)Nc2ccc(F)cc2)[C@@H](C)CN([C@@H](C)CO)C(=O)c2cc(NS(=O)(=O)c3ccc(Cl)cc3)ccc2O1 -35.2%
CC(OC(=O)Cc1c(F)cccc1Cl)C(=O)NC1(C#N)CCCCC1 (stereo not drawn) -14.1%
Nc1ccc(C(=O)Nc2ccc3c(O)cc(S(=O)(=O)O)cc3c2)cc1 -23.1%
Cc1cc2c(NC(=O)CC(C)(C)CC(=O)O)cccc2nn1 -25.8%
CCN1CCN(c2ccc(NC(=O)c3cccc(S(=O)(=O)N4CCCC4)c3)cc2)CC1 -4.91%
O=C(O)c1ccc(Br)c(S(=O)(=O)N2CCCC2)c1 11.2%
COc1cc(/C=N/NC(=O)CCN2CCN(c3ccccc3)CC2)cc(OC)c1OC -13.7%
O=C(Nc1cn2ccccc2n1)c1cc(-c2ccccc2)on1 -9.05%
CC(NC(=O)COC(=O)c1ccc([N+](=O)[O-])o1)c1ccccc1 (stereo not drawn) -13.2%
COC(=O)c1[nH]c2ccc(C)cc2c1NC(=O)c1ccccc1[N+](=O)[O-] -4.8%
O=C(NC1CCc2ccccc2C1)c1cc(-c2ccccc2)on1 (stereo not drawn) -1.94%
Cc1ccccc1Oc1nc(-c2ccccn2)nc2ccccc12 -33%
CCOC(=O)CC(NC(=O)Cc1ccc(F)cc1)c1ccccc1Cl (stereo not drawn) -4.53%
COc1cc(C2Nc3ccccc3C(=O)N2NS(C)(=O)=O)c([N+](=O)[O-])cc1OC (stereo not drawn) -16.7%
NC1=NN=C(N2N=C(c3ccccc3)CC2(O)C(F)(F)F)n2ncnc2C1 (stereo not drawn) -18.7%
O=C1C=C(O)c2cccc(O)c2C1=O -12%
CCc1c(C)sc(NC(=O)C2CC(c3c(F)cccc3Cl)=NO2)c1C#N (stereo not drawn) -1.98%
CC[C@]1(O)CC2CN(CCc3c([nH]c4ccccc34)[C@@](C(=O)OC)(c3cc4c(cc3OC)N(C=O)[C@H]3[C@@](O)(C(=O)OC)[C@H](OC(C)=O)[C@]5(CC)C=CCN6CC[C@]43[C@@H]65)C2)C1 (stereo partly drawn) -12%
COc1ccccc1C(=O)Nc1ccccc1N1CCCCC1 3.51%
O=C(C[C@H]1C=C[C@@H](NC(=O)Nc2ccccc2)[C@@H](CO)O1)NCc1ccccn1 -11.4%
Cc1ccc(N(C)S(=O)(=O)c2cccc(C(=O)Oc3ccc4c(C)cc(=O)oc4c3)c2)cc1 -27%
Cc1ccc(S(=O)(=O)Cn2nnnc2C(c2ccccc2)N2CCN(c3ccccc3)CC2)cc1 (stereo not drawn) -34.1%
O=C(NC1Cc2ccccc2C1)[C@H]1N[C@H]2c3cccc(=O)n3C[C@H]2[C@@H]1CO -6.83%
Cc1[nH]n(-c2ccccc2)c(=O)c1C(c1ccc(C(=O)O)cc1)c1c(C)[nH]n(-c2ccccc2)c1=O -26.7%
Cc1[nH]n(-c2ccccc2)c(=O)c1C(c1ccc(O)c([N+](=O)[O-])c1)c1c(C)[nH]n(-c2ccccc2)c1=O -19.9%
Cn1c(CCNC(=O)c2ccc(Cl)c(Cl)c2)nnc1SCc1ccc(Cl)c(Cl)c1 -11.5%
COc1ccc(CCNC(=O)C23CCC(C)(C(=O)C2Br)C3(C)C)cc1OC (stereo not drawn) -15.7%
O=C(c1cc(-c2ccccc2)on1)N1CCN(c2ccncc2)CC1 -2.62%
O=C(C1=C(O)C(=O)N(Cc2ccccc2)C1c1ccncc1)c1ccco1 (stereo not drawn) -32.6%
COc1cc(Cc2nccc3cc(OC)c(OC)cc23)c(S(=O)(=O)O)cc1OC -0.945%
CC=Cc1ccc2n(c1=O)C[C@H]1[C@H](CO)[C@@H](C(=O)NC3CCC3)[C@@H]2N1S(=O)(=O)c1cn(C)cn1 (mixture of isomers) -1.42%
Cc1cc(C)c(C(N)=O)c(Nc2cccc3ccccc23)n1 -15.8%
COc1ccc(Nc2nnc(-c3ccc(C(N)=O)cc3)c3ccccc23)cc1 -7.69%
C[C@@H]1CN([C@@H](C)CO)C(=O)c2cc(NS(=O)(=O)c3cccs3)ccc2O[C@H]1CN(C)CC1CCCCC1 -0.808%
COc1ccc(-c2cnc3c(c2)C(=O)N([C@@H](C)CO)C[C@@H](C)[C@@H](CN(C)Cc2cccnc2)O3)cc1 -6.34%
C/C(=C\C(=O)c1ccccc1)Nc1ccc(N2CCOCC2)cc1 -30.2%
CCCc1nnc(NS(=O)(=O)c2ccc(C)cc2)o1 -0.661%
Cc1ccc(S(=O)(=O)n2nc(C)c(C#N)c2N)cc1 4.8%
COC(=O)c1c(N)n(-c2ccc(NC(C)=O)cc2)c2nc3ccccc3nc12 -49%
CC(C)C#Cc1ccc2c(c1)O[C@@H](CN(C)C(=O)CN(C)C)[C@@H](C)CN([C@@H](C)CO)S2(=O)=O -9.31%
C[C@@H]1CCCCO[C@H](CN(C)Cc2ccncc2)[C@H](C)CN([C@H](C)CO)C(=O)c2cc(NC(=O)C3CCCCC3)ccc2O1 -9.09%
COc1ccc(NC(=O)Nc2ccc3c(c2)C(=O)N([C@H](C)CO)C[C@@H](C)[C@@H](CN(C)C(=O)CCC(F)(F)F)OCCCC[C@H](C)O3)cc1 -17.6%
CC(C)NC(=O)N(C)C[C@H]1OCCCC[C@H](C)Oc2ccc(NC(=O)Nc3ccccc3)cc2C(=O)N([C@H](C)CO)C[C@@H]1C -11.9%
CC(C)NC(=O)Nc1ccc2c(c1)C(=O)N([C@H](C)CO)C[C@H](C)[C@@H](CN(C)C(=O)Cc1ccccc1)OCCCC[C@H](C)O2 -10.9%
CN(C)C(=O)c1cccc(-c2ccc3c(c2)[C@@H]2[C@@H](CCN2C(=O)c2cccnc2)[C@@H](CO)N3)c1 -11.2%
O=C(C[C@H]1C=C[C@H](NS(=O)(=O)c2ccc(F)cc2)[C@H](CO)O1)N1CCN(c2ccccc2)CC1 -5.74%
C[C@H](CO)N1C[C@H](C)[C@@H](CN(C)Cc2ccccn2)Oc2ncc(C#CC3(O)CCCC3)cc2C1=O -21.8%
COc1ccc(OC)c(-n2nnnc2SCC(=O)Nc2ccccc2OC)c1 -24.6%
CC(=O)N(C)C1=C(O)c2ccccc2C(=O)C1=O 3.26%
O=C(Nc1ccc2c(c1)OCO2)c1ccc2c(c1)OCO2 -25.8%
CN(C)CCNC(=O)c1cc(-c2ccccc2)on1 -1.32%
COc1ccc(OC)c2nc3c(C(=O)NCCN(C)C)cccc3nc12 -2.27%
CCn1cc(/C=C2/SC(=S)NC2=O)c(C)n1 -2.57%
Nc1ccc2nn(-c3ccc(F)cc3)nc2c1 -35.2%
Cc1ccc(CNC(=O)c2cc(-c3ccccc3)on2)cc1 4.88%
COc1ccc(C2=C(C)CC(C)(C)NC2=O)cc1OC -25.1%
O=c1ccc(-c2ccc(S(=O)(=O)Nc3ccc(F)cc3)s2)n[nH]1 -18.8%
O=C(NCc1ccccc1)c1cc(-c2ccccc2)on1 2.2%
Cn1c(NC(=O)c2cc(-c3ccccc3)on2)nc2ccccc21 -9.11%
O=C(NCCN1CCCCC1)c1cc(-c2ccccc2)on1 4.24%
CCCCNC(=O)c1cc(-c2ccccc2)on1 1.77%
O=C(Nc1ncc2ccccc2n1)c1cc(-c2ccccc2)on1 -0.281%
O=c1c(C=NCCCn2ccnc2)c(-c2ccccc2)[nH]n1-c1nc2ccccc2s1 -25.4%
Cc1[nH][nH]c(=O)c1C(c1ccc(Br)cc1)c1c(C)[nH][nH]c1=O -17.9%
Cc1[nH][nH]c(=O)c1C(c1ccc(Cl)cc1)c1c(C)[nH][nH]c1=O 5.36%
Cc1[nH][nH]c(=O)c1C(c1ccc(O)c(Br)c1)c1c(C)[nH][nH]c1=O -7.14%
O=C(C[C@@H]1CC[C@H](NC(=O)Nc2cc(F)ccc2F)[C@@H](CO)O1)Nc1ccc(-c2ccccc2)cc1 -2.09%
COc1cc(C2C(C#N)=C(N)Oc3n[nH]c(C)c32)ccc1OC(=O)c1ccccc1 (stereo not drawn) -16.4%
COC(=O)C1(NC(=O)CNC(=O)OCc2ccccc2)CCCC1 (Cbz-Gly-[Ac5c]-OMe) -7.97%
CCN(CC)CCCNc1nc2ccccc2c2[nH]c3ccc(OC)cc3c12 -7.38%
Cn1c(N)c(C(=O)c2cc(-c3ccccn3)nc3ccccc23)c(=O)[nH]c1=O -17.4%
Cc1c(NC(=O)c2cccnc2C(=O)O)cccc1C(=O)O -3.04%
N#Cc1ccc(CC(=O)c2ccccc2)[nH]c1=O -8.48%
C[C@@H]1CN([C@H](C)CO)S(=O)(=O)c2ccc(C#Cc3ccccn3)cc2O[C@@H]1CN(C)C(=O)C1CC1 -9.78%
C[C@H](CO)N1C[C@H](C)[C@H](CN(C)Cc2cccnc2)Oc2cc(C#CCN(C)C)ccc2S1(=O)=O -10.9%
